# Laboratory results from the supplement of paper PMC4466140.
# B1: unnamed (peptide)
# chain: GRSRLFPHSPLGRSS
# B2: unnamed (peptide)
# chain: NTMKKRPAPPSLPSL
# Columns and labels:
# Assay in all cases: SPOT peptide array binding signal intensity (averaged, normalized) (arbitrary units (background-subtracted, floor 0; scale differs between SH3 domains)); higher = stronger binding of the SH3 domain to the peptide
# AgAbp1 = molecular target: AgAbp1
# How it was run: (§1)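 Peptides were synthetic 15-mers on cellulose membranes, with every cysteine replaced by serine. They were incubated overnight at 4°C with GST-SH3 domains from four yeast species at 10 μg/ml in TBS-based blocking buffer. Binding signal, the replicate-averaged normalized and background-subtracted spot intensity, is in arbitrary units that differ between domains.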
# AgBbc1 = molecular target: AgBbc1
# How it was run: as §1
# AgBem1-D1 = molecular target: AgBem1-D1
# How it was run: as §1
# AgBzz1-D1 = molecular target: AgBzz1-D1
# How it was run: as §1
# AgBzz1-D2 = molecular target: AgBzz1-D2
# How it was run: as §1
# AgCyk3 = molecular target: AgCyk3
# How it was run: as §1
# AgFus1 = molecular target: AgFus1
# How it was run: as §1
# AgHof1 = molecular target: AgHof1
# How it was run: as §1
# AgHse1 = molecular target: AgHse1
# How it was run: as §1
# AgLsb1 = molecular target: AgLsb1
# How it was run: as §1
# AgLsb4 = molecular target: AgLsb4
# How it was run: as §1
# AgMyo5 = molecular target: AgMyo5
# How it was run: as §1
# AgNbp2 = molecular target: AgNbp2
# How it was run: as §1
# AgRvs167 = molecular target: AgRvs167
# How it was run: as §1
# AgSho1 = molecular target: AgSho1
# How it was run: as §1
# AgSla1-D1-D2 = molecular target: AgSla1-D1-D2
# How it was run: as §1
# AgSla1-D3 = molecular target: AgSla1-D3
# How it was run: as §1
# CaAbp1-D1 = molecular target: CaAbp1-D1
# How it was run: as §1
# CaAbp1-D2 = molecular target: CaAbp1-D2
# How it was run: as §1
# CaBbc1 = molecular target: CaBbc1
# How it was run: as §1
# CaBem1-D1 = molecular target: CaBem1-D1
# How it was run: as §1
# CaBzz1-D1 = molecular target: CaBzz1-D1
# How it was run: as §1
# CaBzz1-D2 = molecular target: CaBzz1-D2
# How it was run: as §1
# CaCyk3 = molecular target: CaCyk3
# How it was run: as §1
# CaFus1 = molecular target: CaFus1
# How it was run: as §1
# CaHof1 = molecular target: CaHof1
# How it was run: as §1
# CaHse1 = molecular target: CaHse1
# How it was run: as §1
# CaLsb1 = molecular target: CaLsb1
# How it was run: as §1
# CaLsb4 = molecular target: CaLsb4
# How it was run: as §1
# CaMyo5 = molecular target: CaMyo5
# How it was run: as §1
# CaNbp2 = molecular target: CaNbp2
# How it was run: as §1
# CaRvs167 = molecular target: CaRvs167
# How it was run: as §1
# CaRvs167-3 = molecular target: CaRvs167-3
# How it was run: as §1
# CaSho1 = molecular target: CaSho1
# How it was run: as §1
# CaSla1-D1-D2 = molecular target: CaSla1-D1-D2
# How it was run: as §1
# CaSla1-D3 = molecular target: CaSla1-D3
# How it was run: as §1
# ScAbp1 = molecular target: ScAbp1
# How it was run: as §1
# ScBbc1 = molecular target: ScBbc1
# How it was run: as §1
# ScBem1-D1 = molecular target: ScBem1-D1
# How it was run: as §1
# ScBzz1-D1 = molecular target: ScBzz1-D1
# How it was run: as §1
# ScBzz1-D2 = molecular target: ScBzz1-D2
# How it was run: as §1
# ScCyk3 = molecular target: ScCyk3
# How it was run: as §1
# ScFus1 = molecular target: ScFus1
# How it was run: as §1
# ScHof1 = molecular target: ScHof1
# How it was run: as §1
# ScHse1 = molecular target: ScHse1
# How it was run: as §1
# ScLsb1 = molecular target: ScLsb1
# How it was run: as §1
# ScLsb2 = molecular target: ScLsb2
# How it was run: as §1
# ScLsb3 = molecular target: ScLsb3
# How it was run: as §1
# ScLsb4 = molecular target: ScLsb4
# How it was run: as §1
# ScMyo3 = molecular target: ScMyo3
# How it was run: as §1
# ScMyo5 = molecular target: ScMyo5
# How it was run: as §1
# ScNbp2 = molecular target: ScNbp2
# How it was run: as §1
# ScPex13 = molecular target: ScPex13
# How it was run: as §1
# ScRvs167 = molecular target: ScRvs167
# How it was run: as §1
# ScSho1 = molecular target: ScSho1
# How it was run: as §1
# ScSla1-D1-D2 = molecular target: ScSla1-D1-D2
# How it was run: as §1
# ScSla1-D3 = molecular target: ScSla1-D3
# How it was run: as §1
# SpAbp1-D1 = molecular target: SpAbp1-D1
# How it was run: as §1
# SpBbc1 = molecular target: SpBbc1
# How it was run: as §1
# SpBzz1-D1 = molecular target: SpBzz1-D1
# How it was run: as §1
# SpBzz1-D2 = molecular target: SpBzz1-D2
# How it was run: as §1
# SpCyk3 = molecular target: SpCyk3
# How it was run: as §1
# SpHof1 = molecular target: SpHof1
# How it was run: as §1
# SpHof1-2 = molecular target: SpHof1-2
# How it was run: as §1
# SpHof1-3 = molecular target: SpHof1-3
# How it was run: as §1
# SpHse1 = molecular target: SpHse1
# How it was run: as §1
# SpLsb1 = molecular target: SpLsb1
# How it was run: as §1
# SpLsb4 = molecular target: SpLsb4
# How it was run: as §1
# SpMyo1 = molecular target: SpMyo1
# How it was run: as §1
# SpNbp2 = molecular target: SpNbp2
# How it was run: as §1
# SpPex13 = molecular target: SpPex13
# How it was run: as §1
# SpRvs167 = molecular target: SpRvs167
# How it was run: as §1
# SpSla1-D1-D2 = molecular target: SpSla1-D1-D2
# How it was run: as §1
# SpSla1-D3 = molecular target: SpSla1-D3
# How it was run: as §1
binder,measurement,setting,value
B1,SPOT peptide array binding signal intensity,AgAbp1,93
same,SPOT peptide array binding signal intensity,AgBbc1,13.8
same,SPOT peptide array binding signal intensity,AgBem1-D1,88.5
same,SPOT peptide array binding signal intensity,AgBzz1-D1,26.5
same,SPOT peptide array binding signal intensity,AgBzz1-D2,0.5
same,SPOT peptide array binding signal intensity,AgCyk3,0.5
same,SPOT peptide array binding signal intensity,AgFus1,454
same,SPOT peptide array binding signal intensity,AgHof1,14.5
same,SPOT peptide array binding signal intensity,AgHse1,716
same,SPOT peptide array binding signal intensity,AgLsb1,0.75
same,SPOT peptide array binding signal intensity,AgLsb4,39.5
same,SPOT peptide array binding signal intensity,AgMyo5,≤ 0
same,SPOT peptide array binding signal intensity,AgNbp2,177
same,SPOT peptide array binding signal intensity,AgRvs167,3.42
same,SPOT peptide array binding signal intensity,AgSho1,52.8
same,SPOT peptide array binding signal intensity,AgSla1-D1-D2,26
same,SPOT peptide array binding signal intensity,AgSla1-D3,11.2
same,SPOT peptide array binding signal intensity,CaAbp1-D1,491
same,SPOT peptide array binding signal intensity,CaAbp1-D2,410
same,SPOT peptide array binding signal intensity,CaBbc1,105
same,SPOT peptide array binding signal intensity,CaBem1-D1,35
same,SPOT peptide array binding signal intensity,CaBzz1-D1,53.5
same,SPOT peptide array binding signal intensity,CaBzz1-D2,39.2
same,SPOT peptide array binding signal intensity,CaCyk3,3.5
same,SPOT peptide array binding signal intensity,CaFus1,1070
same,SPOT peptide array binding signal intensity,CaHof1,0.75
same,SPOT peptide array binding signal intensity,CaHse1,11.1
same,SPOT peptide array binding signal intensity,CaLsb1,1
same,SPOT peptide array binding signal intensity,CaLsb4,≤ 0
same,SPOT peptide array binding signal intensity,CaMyo5,≤ 0
same,SPOT peptide array binding signal intensity,CaNbp2,539
same,SPOT peptide array binding signal intensity,CaRvs167,3.5
same,SPOT peptide array binding signal intensity,CaRvs167-3,43.8
same,SPOT peptide array binding signal intensity,CaSho1,513
same,SPOT peptide array binding signal intensity,CaSla1-D1-D2,76.5
same,SPOT peptide array binding signal intensity,CaSla1-D3,≤ 0
same,SPOT peptide array binding signal intensity,ScAbp1,144
same,SPOT peptide array binding signal intensity,ScBbc1,≤ 0
same,SPOT peptide array binding signal intensity,ScBem1-D1,57.2
same,SPOT peptide array binding signal intensity,ScBzz1-D1,6.5
same,SPOT peptide array binding signal intensity,ScBzz1-D2,29.5
same,SPOT peptide array binding signal intensity,ScCyk3,91.5
same,SPOT peptide array binding signal intensity,ScFus1,374
same,SPOT peptide array binding signal intensity,ScHof1,≤ 0
same,SPOT peptide array binding signal intensity,ScHse1,2660
same,SPOT peptide array binding signal intensity,ScLsb1,≤ 0
same,SPOT peptide array binding signal intensity,ScLsb2,≤ 0
same,SPOT peptide array binding signal intensity,ScLsb3,212
same,SPOT peptide array binding signal intensity,ScLsb4,1.5
same,SPOT peptide array binding signal intensity,ScMyo3,0.25
same,SPOT peptide array binding signal intensity,ScMyo5,≤ 0
same,SPOT peptide array binding signal intensity,ScNbp2,294
same,SPOT peptide array binding signal intensity,ScPex13,≤ 0
same,SPOT peptide array binding signal intensity,ScRvs167,12.3
same,SPOT peptide array binding signal intensity,ScSho1,1020
same,SPOT peptide array binding signal intensity,ScSla1-D1-D2,224
same,SPOT peptide array binding signal intensity,ScSla1-D3,1.25
same,SPOT peptide array binding signal intensity,SpAbp1-D1,186
same,SPOT peptide array binding signal intensity,SpBbc1,2
same,SPOT peptide array binding signal intensity,SpBzz1-D1,255
same,SPOT peptide array binding signal intensity,SpBzz1-D2,0.375
same,SPOT peptide array binding signal intensity,SpCyk3,≤ 0
same,SPOT peptide array binding signal intensity,SpHof1,68.5
same,SPOT peptide array binding signal intensity,SpHof1-2,15
same,SPOT peptide array binding signal intensity,SpHof1-3,412
same,SPOT peptide array binding signal intensity,SpHse1,730
same,SPOT peptide array binding signal intensity,SpLsb1,0.25
same,SPOT peptide array binding signal intensity,SpLsb4,≤ 0
same,SPOT peptide array binding signal intensity,SpMyo1,≤ 0
same,SPOT peptide array binding signal intensity,SpNbp2,419
same,SPOT peptide array binding signal intensity,SpPex13,10.5
same,SPOT peptide array binding signal intensity,SpRvs167,6.58
same,SPOT peptide array binding signal intensity,SpSla1-D1-D2,10
same,SPOT peptide array binding signal intensity,SpSla1-D3,18.5
B2,SPOT peptide array binding signal intensity,SpBzz1-D2,257
same,SPOT peptide array binding signal intensity,SpCyk3,2
same,SPOT peptide array binding signal intensity,SpHof1,144
same,SPOT peptide array binding signal intensity,SpHof1-2,41.8
same,SPOT peptide array binding signal intensity,SpHof1-3,227
same,SPOT peptide array binding signal intensity,SpHse1,602
same,SPOT peptide array binding signal intensity,SpLsb1,12.2
same,SPOT peptide array binding signal intensity,SpLsb4,788
same,SPOT peptide array binding signal intensity,SpMyo1,196
same,SPOT peptide array binding signal intensity,SpNbp2,308
same,SPOT peptide array binding signal intensity,SpPex13,55
same,SPOT peptide array binding signal intensity,SpRvs167,110
same,SPOT peptide array binding signal intensity,SpSla1-D1-D2,15
same,SPOT peptide array binding signal intensity,SpSla1-D3,156
